In the supplement of paper PMC10849652:
The full data set covers some 7,900 targets. This sample favours those with a hit. About 0.6% of all pairs of compound and target were hits. A number with no mark means an inactive call.

Legend:
Assay in all cases: log2 fold change, soluble protein after heating vs DMSO (PISA); higher = thermal stabilisation; K562 cells, 10 uM, 30 min; active = over 0.2 and 3.5 SD of the protein, either way, in both replicates (recomputed)
[1] = compound: CC[C@@H]1C(=O)N(C)c2cnc(Nc3ccc(C(=O)N[C@H]4CC[C@H](N5CCN(CC6CC6)CC5)CC4)cc3OC)nc2N1C(C)C [volasertib]
Outline: (§1)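 Quantification of soluble protein used TMTpro 16plex LC-MS/MS, with channel sums equalised. Samples were the supernatant after 21,000xg for 90 min of pooled aliquots from K562 cells (2×10^6 cells/mL) treated with 10 μM compound for 30 min, heated for 3 min over 48°C-58°C, and extracted in PBS with 0.5% NP-40 at 4°C. Values, from duplicates, describe thermal stability against control samples on a log2 fold-change scale.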

[2] = compound: CC[C@H](C)N1C=C(C2=C(C=C(C=C21)C3=CN=C(C=C3)N4CCNCC4)C(=O)NCC5=C(C=C(NC5=O)C)C)C
Outline: as §1

[3] = compound: CC[C@H](C)[C@@H](C(=O)N[C@@H]([C@@H](C)O)C(=O)N[C@@H](CC(C)C)C(=O)[C@]1(CO1)C)NC(=O)[C@H]([C@@H](C)CC)N(C)C(=O)C [epoxomicin]
Outline: as §1

[4] = compound: CCn1c(C(=O)N(C2CC2)C2CC2)cc2c3c(ncn3C)c(Nc3cc(C)n(C)n3)nc21
Outline: as §1

[5] = compound: CN(C)CC(=O)Nc1ccc2[nH]c(=O)c3ccccc3c2c1
Outline: as §1

[6] = compound: CN(CCOC1=CC=C(C=C1)C[C@H]2C(=O)NC(=O)S2)C3=CC=CC=N3 (racemic) [rosiglitazone]
Outline: as §1

[7] = compound: CN1C2=C(C3=C1C(=O)N(N=C3)CC4=CC(=CC=C4)N)SC(=C2)S(=O)C
Outline: as §1

[8] = compound: CC[C@@H]1C(=O)N(C)c2cnc(Nc3ccc(C(=O)NC4CCN(C)CC4)cc3OC)nc2N1C1CCCC1
Outline: as §1

Chain of UniProt Q9NRH2 (Q9NRH2 whole entry, looked up): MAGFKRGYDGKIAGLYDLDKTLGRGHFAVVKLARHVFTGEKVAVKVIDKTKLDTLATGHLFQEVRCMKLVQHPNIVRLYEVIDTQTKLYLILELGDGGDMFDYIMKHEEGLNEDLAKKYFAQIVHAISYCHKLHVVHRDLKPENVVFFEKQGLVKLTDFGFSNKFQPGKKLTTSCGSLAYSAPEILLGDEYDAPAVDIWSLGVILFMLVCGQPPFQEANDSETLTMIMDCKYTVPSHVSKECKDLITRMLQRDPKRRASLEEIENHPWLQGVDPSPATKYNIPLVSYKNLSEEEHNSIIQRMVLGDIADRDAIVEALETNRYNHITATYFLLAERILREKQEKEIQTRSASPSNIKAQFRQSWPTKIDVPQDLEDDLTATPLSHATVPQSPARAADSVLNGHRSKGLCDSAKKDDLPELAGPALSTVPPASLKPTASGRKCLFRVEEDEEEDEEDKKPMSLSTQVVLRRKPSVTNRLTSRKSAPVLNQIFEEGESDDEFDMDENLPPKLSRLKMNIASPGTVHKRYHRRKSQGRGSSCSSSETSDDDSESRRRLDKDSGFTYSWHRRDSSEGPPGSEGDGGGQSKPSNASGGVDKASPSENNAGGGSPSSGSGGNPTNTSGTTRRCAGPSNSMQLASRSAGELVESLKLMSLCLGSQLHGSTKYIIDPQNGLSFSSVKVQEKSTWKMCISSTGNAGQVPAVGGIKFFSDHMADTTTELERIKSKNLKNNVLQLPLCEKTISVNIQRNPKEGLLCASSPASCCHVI
Chain of UniProt Q9H5L6 (Q9H5L6 whole entry, looked up): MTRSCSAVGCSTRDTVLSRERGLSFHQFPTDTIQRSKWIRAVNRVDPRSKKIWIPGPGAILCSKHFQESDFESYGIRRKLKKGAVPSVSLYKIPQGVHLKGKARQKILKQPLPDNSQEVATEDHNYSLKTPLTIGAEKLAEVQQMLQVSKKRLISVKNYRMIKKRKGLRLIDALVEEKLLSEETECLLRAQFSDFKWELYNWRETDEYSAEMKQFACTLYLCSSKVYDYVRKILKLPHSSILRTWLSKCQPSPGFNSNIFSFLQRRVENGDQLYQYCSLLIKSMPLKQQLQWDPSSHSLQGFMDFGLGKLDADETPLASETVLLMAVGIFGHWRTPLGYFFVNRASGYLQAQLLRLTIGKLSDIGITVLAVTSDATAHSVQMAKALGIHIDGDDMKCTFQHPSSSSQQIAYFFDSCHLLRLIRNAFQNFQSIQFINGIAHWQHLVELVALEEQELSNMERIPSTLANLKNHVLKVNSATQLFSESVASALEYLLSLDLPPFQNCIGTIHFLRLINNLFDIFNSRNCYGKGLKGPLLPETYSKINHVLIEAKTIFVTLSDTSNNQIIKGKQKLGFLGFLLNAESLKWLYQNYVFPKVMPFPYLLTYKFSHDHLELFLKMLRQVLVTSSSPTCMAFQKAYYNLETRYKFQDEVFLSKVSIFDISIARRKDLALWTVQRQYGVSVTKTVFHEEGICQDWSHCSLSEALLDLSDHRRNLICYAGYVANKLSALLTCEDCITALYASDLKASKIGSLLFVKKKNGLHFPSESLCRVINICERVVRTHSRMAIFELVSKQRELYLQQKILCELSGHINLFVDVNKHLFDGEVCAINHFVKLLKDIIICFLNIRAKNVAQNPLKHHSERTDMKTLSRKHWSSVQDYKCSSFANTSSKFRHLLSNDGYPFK
Chain of UniProt Q6PCB7 (Q6PCB7 whole entry, looked up): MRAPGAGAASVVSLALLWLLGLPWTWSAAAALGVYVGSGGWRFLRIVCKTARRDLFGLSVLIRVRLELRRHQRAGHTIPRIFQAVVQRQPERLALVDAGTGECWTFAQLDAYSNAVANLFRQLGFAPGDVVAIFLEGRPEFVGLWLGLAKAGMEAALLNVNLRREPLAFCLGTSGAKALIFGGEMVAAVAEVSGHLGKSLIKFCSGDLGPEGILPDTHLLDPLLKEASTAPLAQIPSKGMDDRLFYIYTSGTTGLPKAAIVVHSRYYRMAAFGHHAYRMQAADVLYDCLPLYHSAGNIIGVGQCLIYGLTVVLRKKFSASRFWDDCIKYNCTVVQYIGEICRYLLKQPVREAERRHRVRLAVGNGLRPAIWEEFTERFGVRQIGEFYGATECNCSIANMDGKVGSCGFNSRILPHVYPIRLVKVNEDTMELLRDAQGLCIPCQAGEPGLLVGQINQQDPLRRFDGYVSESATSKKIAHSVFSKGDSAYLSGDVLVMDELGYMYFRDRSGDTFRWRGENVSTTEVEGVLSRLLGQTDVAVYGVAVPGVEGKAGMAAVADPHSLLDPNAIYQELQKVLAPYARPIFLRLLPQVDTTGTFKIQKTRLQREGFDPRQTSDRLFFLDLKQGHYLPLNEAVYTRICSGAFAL
Chain of UniProt Q969S0 (Q969S0 whole entry, looked up): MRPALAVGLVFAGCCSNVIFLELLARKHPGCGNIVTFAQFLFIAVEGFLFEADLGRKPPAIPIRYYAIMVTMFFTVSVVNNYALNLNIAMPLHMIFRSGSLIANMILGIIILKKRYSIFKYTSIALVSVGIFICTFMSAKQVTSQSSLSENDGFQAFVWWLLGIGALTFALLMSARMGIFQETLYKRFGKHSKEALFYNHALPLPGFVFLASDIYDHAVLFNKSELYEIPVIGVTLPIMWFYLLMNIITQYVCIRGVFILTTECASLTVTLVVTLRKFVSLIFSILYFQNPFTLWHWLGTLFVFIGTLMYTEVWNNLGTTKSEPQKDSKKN
Chain of UniProt P35711 (P35711 whole entry, looked up): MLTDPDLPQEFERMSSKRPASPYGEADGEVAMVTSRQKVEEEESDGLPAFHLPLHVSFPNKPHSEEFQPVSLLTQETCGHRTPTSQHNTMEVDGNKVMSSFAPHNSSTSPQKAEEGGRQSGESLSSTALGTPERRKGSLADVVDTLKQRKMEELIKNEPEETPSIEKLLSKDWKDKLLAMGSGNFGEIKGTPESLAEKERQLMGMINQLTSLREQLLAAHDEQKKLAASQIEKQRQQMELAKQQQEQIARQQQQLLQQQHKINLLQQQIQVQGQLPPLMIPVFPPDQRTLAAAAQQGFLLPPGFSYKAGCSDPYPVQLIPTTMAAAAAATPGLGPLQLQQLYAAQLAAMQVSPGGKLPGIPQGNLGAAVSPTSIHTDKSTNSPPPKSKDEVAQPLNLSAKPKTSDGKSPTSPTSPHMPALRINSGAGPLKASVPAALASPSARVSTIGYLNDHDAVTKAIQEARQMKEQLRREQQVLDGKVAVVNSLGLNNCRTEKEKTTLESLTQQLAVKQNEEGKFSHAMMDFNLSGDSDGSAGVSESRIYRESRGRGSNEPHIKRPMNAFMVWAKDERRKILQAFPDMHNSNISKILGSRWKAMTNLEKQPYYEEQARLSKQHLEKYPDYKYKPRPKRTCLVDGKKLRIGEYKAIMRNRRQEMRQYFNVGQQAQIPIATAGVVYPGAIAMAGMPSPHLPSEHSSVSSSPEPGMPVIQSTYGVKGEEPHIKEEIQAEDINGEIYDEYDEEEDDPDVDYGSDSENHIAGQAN
Chain of UniProt O60749 (O60749 whole entry, looked up): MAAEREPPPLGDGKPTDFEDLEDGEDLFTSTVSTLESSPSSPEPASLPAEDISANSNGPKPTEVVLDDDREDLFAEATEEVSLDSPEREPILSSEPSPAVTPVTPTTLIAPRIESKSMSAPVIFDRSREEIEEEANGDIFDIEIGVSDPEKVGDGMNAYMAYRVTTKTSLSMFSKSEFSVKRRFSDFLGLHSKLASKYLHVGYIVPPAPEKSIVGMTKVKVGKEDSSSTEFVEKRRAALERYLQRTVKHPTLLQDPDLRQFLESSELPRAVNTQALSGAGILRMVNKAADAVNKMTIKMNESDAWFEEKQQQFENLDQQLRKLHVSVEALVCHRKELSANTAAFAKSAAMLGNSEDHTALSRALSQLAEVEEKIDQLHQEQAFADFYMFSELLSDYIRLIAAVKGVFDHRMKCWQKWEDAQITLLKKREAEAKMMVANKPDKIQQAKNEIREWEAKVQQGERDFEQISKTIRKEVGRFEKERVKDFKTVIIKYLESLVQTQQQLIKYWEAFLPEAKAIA

Target	log2 fold change [1]	log2 fold change [2]	log2 fold change [3]	log2 fold change [4]	log2 fold change [5]	log2 fold change [6]	log2 fold change [7]	log2 fold change [8]
SLC27A1 (UniProt Q6PCB7)	-0.639 (active)	0.022	-0.021	-0.008	0.008	-0.01	-0.072	–
SOX5 (UniProt P35711)	-0.082	0.014	–	0.099	-0.062	0.046	–	–
SNRK (UniProt Q9NRH2)	-0.085	–	–	–	–	–	-0.011	-0.157
SLC35B4 (UniProt Q969S0)	–	-0.041	0.044	0.042	-0.134	0.005	–	-0.003
THAP9 (UniProt Q9H5L6)	–	-0.167	–	–	–	0.008	-0.039	–
SNX2 isoform 2 (UniProt O60749)	-0.06	–	0.034	–	-0.161	0.076	0.086	-0.194
